Screening results from PubChem.
This is a sample that favours compounds with a hit; in the whole collection about 3.2% have one here.
TWEAK Fn14 block: inhibitors of TWEAK-Fn14 interaction signaling. AID 1159606. inhibition, % at 10 µM. TWEAK-stimulated Fn14 reporter cells, luciferase luminescence, 8 h. 360,000 tested, 2% active; in the data active means inhibition above about 50%
LGR2 antag: blocks bursicon-induced cAMP signaling via Drosophila LGR2; HEK293 LGR2, CRE-luciferase, bursicon-stimulated, 4 h; inhibition, % at 9.99 µM; 380,000 tested, 0.35% active; AID 720647;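 active means drop in luminescence signal, shown as inhibition above about 50% in the replicate tests, limit read from the data, passing the limit was not always enough; inconclusive means probably only some replicates passing the limit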;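 further: agonist challenge used bursicon conditioned medium at about half maximal strength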
PAX8 reporter: lowers PAX8-driven luciferase in RMG-I cells; RMG-I TPO-luciferase reporter, SteadyGlo, 24 h; inhibition, % at 12.6 µM; 360,000 tested, 1.2% active; AID 652154;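 active means mean replicate inhibition at least 60% with every replicate also reaching 60%; inconclusive means only one of the two criteria is met; inactive means mean below 60% and not all replicates reaching 60%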;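 further: luciferase light reporting Pax8 driven TPO promoter activity; plate controls were median of neutral control wells for no effect and mitoxantrone controls for full effect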
TROY NFkB inh: inhibitors of TROY-dependent NF-kB signaling; 360,000 tested, 0.98% active; Q293 LMP1-TROYcd NF-kB luciferase reporter, 4 h; inhibition, % at 10 µM;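 active means compounds whose plate-normalised and pattern-corrected inhibition of the luciferase reporter signal at the single screening dose is 50% or more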
EBV LMP1 NFkB: inhibitors of Epstein-Barr LMP1-induced NF-kappaB reporter. AID 504558. 350,000 tested, 0.69% active. inhibition, % at 12.5 µM. LMP1-induced NF-kappaB luciferase reporter cells, luminescence; in the data active means inhibition above about 41%; inconclusive means no clear call, values can overlap the other calls;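 further: 0% = neutral control wells and 100% = reference inhibitor control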
EWS-Fli inh: EWS/Fli transcriptional activity inhibition | A673 NR0B1-luciferase reporter, viability-normalised | inhibition, % at 12.6 µM | 350,000 tested, 0.67% active | AID 651661;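 active means mean inhibition of at least 50% after viability correction, with every replicate also passing that limit; inconclusive means mean reaches 50% but only one of two replicates passes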;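 further: firefly luciferase signal divided by Alamar Blue viability fluorescence both relative to DMSO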
* marks the source's active call; other numbers are inactive results; ? = inconclusive; nt = no result given.

SMILES | TWEAK Fn14 block | LGR2 antag | PAX8 reporter | TROY NFkB inh | EBV LMP1 NFkB | EWS-Fli inh
COc1cc(NC(=O)c2ccccc2)c(OC)cc1NC(=O)CSc1[nH]c(=O)cc(C)c1C#N | 2.2 | 7.1 | 36.9 | 8.2 | 4.3 | 16.9
CO[C@H]1CC[C@H]2CCN(C)C(=O)[C@@H](C)N(C)C(=O)c3cc(C#N)ccc3OC[C@H]1O2 | nt | -8.8 | -20.2 | nt | nt | -4.3
CCCNC(=O)C[C@H]1C[C@H]2c3cc(NC(=O)c4ccc5c(c4)OCO5)ccc3O[C@H]2[C@H](CO)O1 | nt | -6.8 | -5.7 | nt | nt | -14.0
COc1ccccc1C(=O)NC(=S)N1CCc2ccccc21 | -15.1 | 10.1 | 13.5 | 25.2 | -18.5 | -18.5
COc1ccc(S(=O)(=O)N(C)C[C@H]2OCc3ccccc3-c3c(n(C)c4ccccc34)C(=O)N([C@H](C)CO)C[C@H]2C)cc1 | nt | 23.2 | nt | nt | nt | 8.7
CCNc1nc(N)nc(-c2cc(Cl)ccc2O)n1 | 64.5* | nt | nt | 1.2 | -39.7 | nt
C[C@@H]1CN([C@H](C)CO)C(=O)c2cc(C#CCc3ccccc3)cnc2O[C@@H]1CN(C)C(=O)Cc1cccnc1 | nt | -5.1 | nt | nt | nt | -11.8
COc1ccc(CNC(=O)C[C@@H]2C[C@@H]3c4cc(NS(C)(=O)=O)ccc4O[C@@H]3[C@@H](CO)O2)cc1 | nt | 8.9 | nt | nt | nt | 0.0
COc1ccc2c3c([nH]c2c1)[C@@H](CO)N(Cc1cccc(F)c1)CC31CCN(CC2CC2)CC1 | nt | -12.9 | nt | nt | nt | 0.1
C[C@@H]1CN([C@H](C)CO)C(=O)c2cc(NC(=O)Nc3ccccc3)ccc2O[C@@H](C)CCCCO[C@@H]1CN(C)Cc1ccc(C(F)(F)F)cc1 | nt | 10.8 | 80.4* | nt | nt | 9.6
Cc1cc(C(=O)N/N=C/c2sc(N3CCOCC3)nc2-c2ccccc2)c(C)o1 | 5.7 | -4.6 | 20.2 | 1.6 | 41.5* | 4.0
Cc1ccc(Sc2ncccc2[N+](=O)[O-])cc1 | 3.6 | 7.9 | 9.0 | 1.8 | -0.8 | 2.2
O=C(CNC(=O)c1ccccc1)c1ccccc1 | 50.0* | 15.8 | -82.6 | -24.4 | 4.7 | -35.3
COc1ccc(C(C(=O)NC2CCCCC2)N(C(=O)CCl)c2cccc(Cl)c2)cc1 (stereo not drawn) | 58.1* | nt | 115.3* | -36.8 | -1.3 | 53.4*
Cc1ccc(N/C=C/C(=O)c2ccc(C)cc2)cc1 | 2.2 | nt | nt | -1.6 | -38.6 | nt
Cc1c(CCC(=O)O)c(=O)oc2cc3oc4c(c3cc12)CCCC4 | 51.1* | -51.9 | -31.8 | 12.1 | 18.9 | 56.7*
COCC(=O)N1CC[C@@H]2[C@H]1c1cc(-c3ccccc3)ccc1N(C)[C@H]2CO | nt | 13.7 | -25.2 | nt | nt | -9.1
C[C@@H]1CCCCO[C@@H](CN(C)Cc2ccc(C(F)(F)F)cc2)[C@@H](C)CN([C@H](C)CO)C(=O)c2cc(NS(=O)(=O)c3ccc(Cl)cc3)ccc2O1 | nt | 11.9 | -15.9 | nt | nt | -10.6
O=C(C[C@H]1CC[C@@H]2[C@H](COC[C@@H](O)CN2S(=O)(=O)c2cccc(F)c2)O1)Nc1ccc(-c2ccccc2)cc1 | nt | -3.7 | 72.5* | nt | nt | -78.0
C=CCn1c(C)cc(C(=O)Cn2nc(C(=O)O)c3ccccc3c2=O)c1C | 55.3* | -27.1 | -83.0 | 35.1 | -9.4 | -90.9
CCCCc1nnc(NC(=O)c2ccc(S(=O)(=O)N3CCOCC3)cc2)s1 | 6.9 | -4.2 | 0.9 | -5.6 | 1.2 | 8.7
O=S(=O)(Nc1nc2ccccc2nc1NCc1ccco1)c1ccc(Cl)cc1 | 18.4 | nt | nt | -3.3 | 6.1 | nt
COc1cccc2sc(Nc3nc(-c4ccncc4)cs3)nc12 | 45.5 | 2.4 | -3.1 | -9.0 | 4.4 | 62.6*
COc1ccc(-c2cc3nc(C)n(N)c(=O)c3s2)cc1 | 100.5* | 100.9* | 86.1* | 81.1* | 76.2* | 89.5*
COCCn1c(C)cc(C2=NNC(=Nc3ccc(OC)cc3)SC2)c1C | -2.8 | nt | nt | -4.4 | 4.0 | nt
SMILES | TWEAK Fn14 block | LGR2 antag | PAX8 reporter | TROY NFkB inh | EBV LMP1 NFkB | EWS-Fli inh
CCOC(=O)/C(=C\Nc1ccccc1C(F)(F)F)Sc1ncc(C(F)(F)F)cc1Cl | 12.3 | 8.3 | nt | -8.7 | 2.0 | nt
C[C@@H]1CN([C@H](C)CO)C(=O)c2cc(-c3ccncc3)cnc2O[C@@H]1CN(C)C(=O)c1ccc(F)cc1 | nt | -2.2 | nt | nt | nt | -5.3
CC1=C(C(=O)OCCBr)C(c2cccc3ccccc23)NC(=O)N1 (stereo not drawn) | 52.9* | 5.3 | 10.2 | 6.0 | 2.7 | -5.2
CC(C)(Sc1ccc(CCN(CCCCC2CCCCC2)C(=O)NC2CCCCC2)cc1)C(=O)O | -37.2 | 4.8 | -18.7 | 50.6* | -0.8 | 4.5
COc1ccc2c3c([nH]c2c1)[C@H](CO)N(C(=O)c1cnccn1)CC31CCN(C(=O)c2cnccn2)CC1 | nt | -2.7 | nt | nt | nt | 1.4
O=C(C[C@H]1CC[C@@H]2[C@H](COC[C@@H](O)CN2C(=O)Nc2ccc(Cl)cc2)O1)NCC1CC1 | nt | -36.7 | -26.0 | nt | nt | 4.4
CC(=O)Oc1c(I)cc(I)cc1C(=O)Nc1ccc(Cl)cc1 | 52.2* | 46.2 | 3.9 | 52.2* | 12.0 | nt
Cc1ccc(S(=O)(=O)N[C@@H]2CC[C@@H](CC(=O)NC3CCCCC3)O[C@@H]2CO)cc1 | nt | 4.6 | -5.2 | nt | nt | -4.7
O=C(O)CSc1cc(NS(=O)(=O)c2ccc(Br)cc2)c2ccccc2c1O | 97.9* | 1.3 | 11.2 | -14.7 | 1.6 | -6.6
CC(C)=CCC/C(C)=C/CNC(=O)CC1C[C@H](C(=O)N(C(C)C)C(C)C)[C@@]2(C)c3[nH]c4ccccc4c3CCN2C1=O (stereo partly drawn) | 37.3 | -2.7 | -17.2 | -5.7 | 5.7 | 3.5
CCNC(=S)NNC(=O)c1cc(-c2ccc(OCC)cc2)nc2ccccc12 | 52.1* | 89.5* | nt | -3.2 | 57.0* | 71.2*
CCC(=O)Nc1cc2nn(-c3ccc(OC)cc3)nc2cc1C | 69.7* | ? | nt | 56.7* | 22.1 | nt
Cc1ccc(S(=O)(=O)N(C)C[C@H]2OCCCC[C@H](C)Oc3ccc(NS(=O)(=O)c4c(C)noc4C)cc3C(=O)N([C@@H](C)CO)C[C@H]2C)cc1 | nt | 6.7 | 38.9 | nt | nt | 6.1
Cc1ccc(NC(=O)c2noc3c2CCCCC3)cc1 | 51.0* | 23.6 | nt | -10.3 | -16.3 | nt
O=C1NC(c2ccccc2)=C(c2ccccc2)C1=O | -0.5 | 1.8 | 1.4 | -17.0 | -7.3 | -0.5
O=C(Nc1ccc(CN2CCOCC2)cc1)c1ccc(-c2cc(Cl)ccc2Cl)o1 | 75.8* | nt | 20.8 | 50.9* | 5.9 | nt
C[n+]1c(-c2ccccc2)cc2c(=Cc3ccc([N+](=O)[O-])cc3)c3ccccc3n21 | 7.8 | -1.9 | 74.4* | 25.2 | -4.7 | 5.5
Cn1c(SCC(=O)N/N=C/c2ccc([N+](=O)[O-])s2)nnc1-c1ccccc1 | 58.3* | 8.1 | 33.1 | -8.9 | -8.8 | 48.6
C[C@@H]1CCCCO[C@@H](CN(C)Cc2ccc(C(F)(F)F)cc2)[C@H](C)CN([C@@H](C)CO)C(=O)c2cc(NC(=O)Nc3ccc4c(c3)OCO4)ccc2O1 | nt | 19.8 | 71.6* | nt | nt | -3.3
C[C@@H]1CN([C@H](C)CO)S(=O)(=O)c2ccc(C#CC3(O)CCCC3)cc2O[C@H]1CN(C)C(=O)c1ccncc1 | nt | 0.3 | nt | nt | nt | 8.7
